Reference: PubChem BioAssay AID1220 (Sanford-Burnham Center for Chemical Genomics, 2008)
The campaign covered roughly 190,000 compounds. About 1,300 (0.68%) were called active. The sample holds actives, similar compounds and a random draw of the others, so the mix is not that of the screen. A number with no mark means an inactive call. No stated cut-off is given here; in the data, active means inhibition above about 50%; inactive means the rest.

Target: Mannose-6-phosphate isomerase (Homo sapiens) (UniProt P34949)
Assay: MPI inhibition at elevated mannose 6-phosphate – biochemical, fluorescence intensity, high mannose 6-phosphate, primary screen (AID 1220)
Conditions: recombinant PMI enzyme, coupled fluorescence intensity; at 20 µM; hits give high values

Chain of Mannose-6-phosphate isomerase (Homo sapiens) (P34949 whole entry, looked up): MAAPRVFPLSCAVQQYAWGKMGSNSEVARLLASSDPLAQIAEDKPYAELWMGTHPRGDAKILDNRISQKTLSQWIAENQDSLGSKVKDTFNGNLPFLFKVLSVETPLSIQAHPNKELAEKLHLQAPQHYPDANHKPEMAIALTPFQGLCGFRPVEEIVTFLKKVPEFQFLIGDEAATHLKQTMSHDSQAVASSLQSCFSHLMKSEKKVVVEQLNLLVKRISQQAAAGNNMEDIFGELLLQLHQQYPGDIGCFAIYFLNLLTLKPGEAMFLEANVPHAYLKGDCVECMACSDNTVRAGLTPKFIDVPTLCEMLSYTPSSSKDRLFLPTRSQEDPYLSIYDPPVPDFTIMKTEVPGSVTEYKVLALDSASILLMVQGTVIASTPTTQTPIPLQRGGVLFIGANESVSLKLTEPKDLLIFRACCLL

Compound | inhibition
CCCSc1cc(NCCOC(C)=O)c([N+](=O)[O-])c2nonc12 | 57.6% (active)
CCCn1nc(C(=O)NCc2ccccn2)c2ccccc2c1=O | -1.4%
O=C(NC1=C(Nc2ccc(Cl)cc2)C(=O)c2ccccc2C1=O)c1ccccc1 | 58% (active)
CCOc1cc(N2CCOCC2)c(OCC)cc1NC(=O)CSc1ncn[nH]1 | 53% (active)
COc1cccc(CNCc2cccnc2)c1OCc1ccccc1 | -2%
OCCn1c(CSc2nc3ccccc3n2CCO)nc2ccccc21 | 3%
O=C(COC(=O)c1sc2cc(F)ccc2c1Cl)Nc1ncc(Cl)cc1Cl | 13.4%
CCN(CC)CCCNC(=O)CSc1c2c(nc3cc(Cl)ccc13)CCCC2 | -5.8%
O=C(Cc1ccccc1F)Nc1cccc2cccnc12 | -1.1%
O=C(N/N=C\c1c(O)ccc2ccccc12)c1ccc(S(=O)(=O)N2CCCCC2)cc1 | -8.7%
Cc1ccc2ncccc2c1N | 63.7% (active)
CC(C)C(c1nnnn1Cc1ccc(F)cc1)N1CCN(c2ccc(O)cc2)CC1 (stereo not given) | 66.2% (active)
CC1(c2ccccc2Cl)NC(=O)N(CC(=O)NCc2ccco2)C1=O (stereo not given) | -3%
O=C(/C=C/c1cccs1)NC1CC1 | -8.9%
Cc1ccc(-c2ccc(=O)n(CC(=O)NCCCN3CCCCC3C)n2)cc1 (stereo not given) | 12.3%
CCCc1ccc(C#N)c(SC2CC(=O)N(c3ccc(OC)cc3)C2=O)n1 (stereo not given) | 40.6%
Cc1ccc(Sc2cnc(N)nc2C)cc1 | 3.4%
Cc1ccc(C(=O)OCC(=O)Nc2ccccc2C(F)(F)F)cc1S(=O)(=O)N1CCOCC1 | 3.2%
CC(C)C[C@H](NC(=O)c1nc[nH]c1C(=O)NC(c1ccccc1)c1ccccc1)C(=O)OCc1ccccc1 | 15%
COc1ccccc1N1CCN(C(=O)c2ccc3c(Cl)c4c(nc3c2)CCCC4)CC1 | 14.1%
Cc1ccc(-n2nc3ccc(N)cc3n2)cc1 | 31.3%
CN(CC#CC1(O)c2ccccc2-c2ccccc21)Cc1ccccc1 | 0.8%

Compound | inhibition
CCOC(=O)Cc1nnc(-c2ccccc2)o1 | 40.2%
Nc1nonc1N1CCCCC1 | 13.1%
Cc1cc(C)c(S(=O)(=O)Nc2ccc(O)c(Sc3ncn[nH]3)c2)c(C)c1 | 13.7%
COc1ccc(N/C=C/C(=O)C(F)(F)F)cc1 | 14.6%
CCOc1ccc(CCNC(=O)COC(=O)c2cccnc2OCC)cc1OCC | 14.4%
CCN(CC)c1ccc(N2C(=O)c3ccccc3C2=O)cc1 | 4.2%
CCOC(=O)c1cc2c(ccn2C)n1CC(=O)N1CCC(C)CC1 | 13.8%
Cc1cc(=O)n(C)c2ccccc12 | -8.5%
COC(=O)c1ccc(S(=O)(=O)N2CCCCC2)o1 | 9%
O=C(NC1C=CS(=O)(=O)C1)c1ccccc1 (stereo not given) | 5.8%
Cc1cc(Cl)ccc1N=c1ssnc1Cl | 13.6%
Cc1ccc(OCC(=O)N/N=C\c2cn(Cc3ccccc3)c3ccccc23)cc1C | 2.4%
COc1cccc(C(=O)N2CCN(Cc3ccccc3[N+](=O)[O-])CC2)c1 | -13.8%
COc1cccc2c(=O)cc(C)n(CC(=O)Nc3ccccc3C)c12 | -2.8%
CCc1ccc(S(=O)(=O)ON2C(=O)c3ccccc3C2=O)cc1 | -11.4%
Cc1nc2sc(C(c3ccccc3)N3CCOCC3)c(O)n2n1 (stereo not given) | 3.4%
O=C(N/N=C/c1ccc(Br)o1)c1ccc2c(c1)OCCO2 | 0%
CCOC(=O)c1cnc(SC2CC(=O)N(c3ccc(C)cc3)C2=O)nc1N (stereo not given) | -5.1%
Cc1ccc(C(=O)COC(=O)c2c(C)cc(=O)oc2C)cc1[N+](=O)[O-] | 58.1% (active)
CCOC(=O)N1CCN(C(=S)Nc2cccc(C)c2C)CC1 | 8.4%
CCOC(=O)c1ccc(NCc2nc3ccccc3[nH]2)cc1 | -1.4%
CCc1ccc(OCC(=O)N(C)CCC#N)c(Br)c1 | 3.1%

Compound | inhibition
COc1ccc(Nc2ccccc2N)cc1 | 3.8%
CCN(CC)c1ccc(C=Nc2ccc(N(C)C)cc2)c(O)c1 | 28.1%
COC(=O)c1ccc(/C=N/NC(=S)NCCN2CCOCC2)cc1 | -1.5%
CCC(=O)Nc1cc(-c2nn3c(C)nnc3s2)ccc1C | 1.7%
Cc1ccc(S(=O)(=O)NNC(=O)c2sccc2-n2cccc2)cc1 | -2.5%
NC(=O)Nn1c(CCC(=O)O)ccc1-c1ccc(Br)cc1 | -6.3%
COc1cc2cc(C(N)=O)c(N)nc2cc1OC | -0.4%
COc1ccc(NC(=S)Nc2ccccc2)cn1 | 8.5%
O=C(O)CCn1c2c(c3ccccc31)CCCC2 | 8.9%
CC1=CC(C)(C)Nc2ccc(OC(=O)CN3C(=O)c4ccccc4C3=O)cc21 | 26.2%
Cc1cc(Br)ccc1-n1[nH]c(C)c(C=Nc2cccc3nsnc23)c1=O | 70.9% (active)
COc1ccc(NC(=O)c2cccc(S(=O)(=O)N3CCOCC3)c2)cn1 | -1.9%
CCOC(=O)c1c(CC(C)C)csc1N | 34.4%
CCc1ccc(C2CC(=O)N3CN(c4ccccc4)CSC3=C2C#N)cc1 (stereo not given) | -47.1%
Cc1[nH]c2ccccc2c1/C=N/NC(=O)Nc1ccccc1 | -7.2%
c1ccc(-c2nc3ccccc3[nH]2)nc1 | 15.7%
COc1ccc(/C=N/OCC(=O)Nc2ccc3c(c2)OCO3)c(OC)c1 | 10.9%
O=C(O)c1ccccc1C(=O)Nc1ccc(Br)c2cccnc12 | 53.1% (active)
Cc1ccc(C)n1-c1ccc(N(C)C)cc1 | 66.1% (active)
O=C(O)/C(=C\c1ccccc1Cl)c1ccc(S(=O)(=O)N2CCCCC2)s1 | -23%
CN1C(=O)C(Cl)(Cl)C(=O)c2ccccc21 | 68.4% (active)
